Reference: PubChem BioAssay (NCI)
The panel holds about 79,000 compounds, 15% with a hit somewhere; the sample as a whole holds those more often. Values without a mark were called inactive. Active and inactive are the calls of the source. Cut-off read from the data, not from the text of the source: active = growth inhibition above about 70%; inactive = the rest.

Key:
[1] = NCI Yeast Anticancer Drug Screen. Data for the rad50 strain (AID 155);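 note: 0% = growth of vehicle-only cultures of the same strain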; conditions: S. cerevisiae rad50 strain growth inhibition; at 50.0 µM; stronger effect = higher value
In short: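 A DNA repair-deficient yeast mutant serves as the test organism; compound-induced growth inhibition is calculated against vehicle-treated cells.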

[2] = NCI Yeast Anticancer Drug Screen. Data for the mec2-1 strain (AID 157); conditions: S. cerevisiae mec2-1 strain, at 50.0 µM, stronger effect = higher value
In short: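 Each compound was tested on mec2-1 yeast, a strain altered in DNA damage repair or cell cycle control. Growth inhibition is reported relative to vehicle.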

[3] = NCI Yeast Anticancer Drug Screen. Data for the sgs1 mgt1 strain (AID 161);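 note: 0% = growth of cultures given vehicle only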; conditions: S. cerevisiae sgs1 mgt1 strain, at 50.0 µM, stronger effect = higher value
In short: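 Read-out: growth inhibition vs vehicle controls. Cells: mutant yeast strain deficient in DNA damage repair.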

[4] = NCI Yeast Anticancer Drug Screen. Data for the cln2 rad14 strain (AID 165);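 note: 0% = growth equal to vehicle treated cultures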; conditions: S. cerevisiae cln2 rad14 strain, at 50.0 µM, stronger effect = higher value
In short: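 Test compounds were added to cln2 rad14 yeast cultures; inhibition of growth was then determined by comparison with vehicle treatment.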

[5] = NCI Yeast Anticancer Drug Screen. Data for the bub3 strain (AID 167); conditions: S. cerevisiae bub3 mutant strain, at 50.0 µM, stronger effect = higher value
In short: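 Inhibition values come from growth of compound-treated mutant yeast normalised to vehicle-treated controls.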

[6] = NCI Yeast Anticancer Drug Screen. Data for the mlh1 rad18 strain (AID 175); conditions: S. cerevisiae mlh1 rad18 strain growth inhibition; at 50.0 µM; stronger effect = higher value
In short: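 Inhibition values reflect reduced growth of mutant yeast versus vehicle-treated controls following compound exposure; the mutations affect DNA damage repair.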

SMILES | growth inhibition [1] | growth inhibition [2] [%] | growth inhibition [3] | growth inhibition [4] | growth inhibition [5] [%] | growth inhibition [6]
Cn1c(=O)c2[nH]c(/N=N/N3CCN(CCO)CC3)nc2n(C)c1=O | 20.1% | -14.8 | 6.95% | -34% | -45.6 | 9.35%
CCOC(=O)c1ccccc1NC | -8.65% | -7.4 | -12.1% | -4.9% | -23.4 | -26.1%
CC(=O)Nc1ccc(C(=O)NN2C(=O)C(Cl)C2c2ccccc2O)cc1 (stereo unspecified) | -24.8% | -16.3 | -45.9% | 0.15% | -38.1 | -32.9%
O=C(Nc1ccc(Br)cc1)Nc1ccc(Br)cc1 | -23.3% | 8.15 | 15.3% | -36.4% | 31.9 | 6.25%
CC(=O)OC1CCCC2CCCC21 (stereo unspecified) | 0.2% | 5.2 | 1.25% | -5.7% | -2.35 | -3.75%
Fc1c(F)c(F)c(SN=S=Nc2ccccc2)c(F)c1F | 13.4% | 12.1 | 13.3% | -1.35% | 15.1 | 26.9%
O=C1c2ccccc2C(C(c2ccccc2)c2ccccc2)c2ccccc21 | -22% | -18.6 | -28.9% | 8.45% | 5.25 | -14%
COc1ccc(NC(=O)Nc2ccc(SC)cc2)c(Cl)c1 | 0.75% | 5.6 | -2.8% | -13.9% | 19.5 | 20.9%
CCCC(O)CNCc1ccc2ncccc2c1 (stereo unspecified) | -20.4% | -4.2 | 2.1% | -66.8% | -4.35 | -23.4%
CC(C)(C)SCCCCO | -7.3% | 19.4 | -0.8% | 0.35% | -5.2 | -3.15%
NC(CSS(=O)(=O)O)=NCCCCC1CCCCC1 | -6.3% | -2.75 | 7.35% | -6.25% | 0.1 | 16.4%
O/N=C1\CCCC\C1=N/O.O/N=C1\CCCC\C1=N/O.[Pt] | 34.8% | -0.8 | 8.05% | 19.3% | -1.75 | 8.05%
O=C(O)CCC(=O)NNC(=O)CCC(=O)O | 16.2% | -2.45 | 4.15% | -8.45% | 14.3 | -22.4%
CCCCCCC(=O)/C=C/c1ccccc1Cl | -12.2% | -29.6 | -1.35% | 10.3% | 15.1 | 10.1%
CN1CCc2c1nc(-c1ccccc1)c1c2N(C)CC1 | 2.2% | -11 | -6.4% | 9.65% | -18.2 | -1.5%
C=CCO[Si](OCC=C)(OCC=C)OCC=C | 0.85% | -19 | -6.2% | 13.9% | 9.6 | 3.9%
NOCc1nnc(Nc2ccccc2)s1 | 7.25% | 3.8 | 5.8% | 19.3% | -4.4 | 5.55%
C=C(C)CNCCN | 36.1% | 22.1 | 6.2% | -0.6% | 26.6 | 16.3%
C=CCN(CC=C)CCNc1cc(C)nc(Nc2nc3ccc(Cl)cc3[nH]2)n1 | 90.6% (active) | 50.4 | 93.2% (active) | 82% (active) | 24.9 | 91.5% (active)
NC(N)=N/N=C/c1oc(-c2ccc(S(=O)(=O)O)o2)c(-c2ccc(S(=O)(=O)O)o2)c1[N+](=O)[O-] | -21.4% | 9.6 | -22% | 6.6% | -3.35 | 0.95%
O=C1c2ccccc2CC12Cc1ccc3c(c1C2=O)CCCC3 (stereo unspecified) | -11.2% | -14.4 | -3.85% | -30.2% | -3.55 | -33.5%
COc1ccc2[nH]c3c(c2c1)[C@H](c1ccccc1)C[C@@H]1C(=O)N(c2ccccc2)C(=O)[C@H]31 | -5.25% | -6.65 | 1.75% | 0.65% | -8.9 | -7.95%
CN(C)c1ncnc2ncn(C3OC(CO)C(O)C3O)c12 (stereo unspecified) | 67.6% | 46.6 | 60.2% | 7.3% | -13.2 | 61.7%

SMILES | growth inhibition [1] | growth inhibition [2] [%] | growth inhibition [3] | growth inhibition [4] | growth inhibition [5] [%] | growth inhibition [6]
CN=S(=O)(OC/C=C/COS(=O)(=NC)c1ccc(C)cc1)c1ccc(C)cc1 (stereo unspecified) | -17.9% | -21.9 | -24.1% | -8.55% | -10.4 | -26.3%
CC1C(c2ccccc2O)c2cc3c(cc2OC1N1CCOCC1)OCO3 (stereo unspecified) | -24.9% | -13.6 | 7.45% | -5.75% | -18.2 | -29.1%
CC1=NN(C(=O)CC(=O)N(C(=O)c2ccccc2Cl)c2ccc(C)cc2)C(=O)C1N=Nc1ccc([N+](=O)[O-])cc1 (stereo unspecified) | 46.2% | 29.9 | 47.5% | 27.3% | 54.1 | 46.1%
CCOC(=O)CCCN1CCC=C(C#N)C1 | 13% | -2.2 | 6.7% | -7.7% | 13 | 7.85%
O=S1(=O)CC=CC1 | -10.2% | 3.45 | -7.95% | 13.2% | 11.9 | 3.15%
c1ccc(Cn2c(-c3ccccc3)c[n+]3ccccc23)cc1 | -11.4% | -10.1 | 5.35% | -49.4% | 10.3 | -6.4%
COC(=O)c1c(C(=O)c2ccccc2)nn2c(-c3ccccc3)c(-c3ccccc3)c(-c3ccccc3)c(-c3ccccc3)c12 | 10.3% | -1.6 | -23.6% | 7.05% | -1.1 | 0.1%
NC(=N\C1=NCCN1)/C(N)=N/C1=NCCN1 | -13.4% | 5.35 | -1.35% | -29.5% | -2.3 | -13.2%
Cc1ccc(C(=S)NC(=O)Nc2ccccc2)cc1 | -7.1% | 9.45 | -17.8% | -20.9% | 45.8 | 1.45%
CC(C)CCCC(C)C1CCC2C3CC=C4CC(P(=O)(c5ccccc5)c5ccccc5)CCC4(C)C3CCC12C (stereo unspecified) | 10.3% | -9.9 | -6.05% | -10.5% | 5.75 | -12.1%
CC(O)/C=C/c1ccccc1O (stereo unspecified) | 2.05% | 2.85 | -13.9% | -41.5% | -5.65 | -13.6%
Clc1ccc(OCCSCCOc2ccc(Cl)cc2)cc1 | 8.85% | -17.8 | 12.5% | -22.1% | 0.9 | 2.35%
CC(C)=CCC/C(C)=C\CC/C(C)=C/CO | -52.5% | -77.8 | -39.6% | -26.1% | -46.7 | -41.5%
CCCOc1cc2c(cc1C(C)c1ccc(OC)cc1)OCO2 (stereo unspecified) | 9.8% | -4.35 | 15.8% | -1.9% | -14.4 | -53%
CCOC(=O)OC1CC2CC(OC(=O)OCC)c3cccc(Br)c3C2c2ccccc21 (stereo unspecified) | 25.1% | 12.9 | 18.8% | 0.05% | -5.3 | 33.7%
CC(=O)NNc1nc(C)c(C(/C=C/c2ccccc2O)=N/N=C(N)N)s1 | -19.2% | -19.4 | -21.4% | -7.1% | -10.6 | -33.2%
CCc1cccc(C(C)C)c1NC(=O)C(=O)C(CC(=O)Nc1ccc(Cl)c(Cl)c1)C(=O)OC (stereo unspecified) | -1.85% | 3.6 | -2.65% | 15.8% | 14.8 | 7.7%
CC1=C(C)C2(C)C(C)C2(C)C1C (stereo unspecified) | -5.8% | -13.3 | 17.9% | 20.6% | 35 | -1.7%
Cc1c(C)c(C)c(CNNC(=S)Nc2ccc(S(=O)(=O)N3CCCCC3)cc2)c(C)c1C | -4.5% | -17.9 | 9.25% | 8.6% | 6.4 | 7.6%
CCOC(=O)Nn1c(C)nnc1CC#N | -3.05% | -2.4 | -8.1% | -16.8% | 0.65 | 18.7%
CCC(c1ccc(C(C)=O)c(O)c1)C(CC)c1ccc(C(C)=O)c(O)c1 (stereo unspecified) | 9.65% | 9.75 | 22.6% | 8.7% | 2.8 | 30.4%
CCCCN(CCO)CC(O)Cn1cnc2c(N)ncnc21 (stereo unspecified) | 17.4% | 13.9 | 8.85% | 0.7% | -5.65 | 21.3%
O=C[C@H](O)CO | 26.4% | -20.1 | 17.2% | -1.8% | 8.8 | 17.4%
